According to PubChem BioAssay AID651947 (Broad Institute, 2012):
Results with a measured potency or affinity are listed apart. Records with an inconclusive call do not appear. Unmarked numbers belong to inactive results.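 How the source made its calls: active means luminescence drop in HepG2 cells whose fitted half-effect dose is at most twice the top valid dose; inconclusive means flat curve with 30 to 70% signal loss, or unreliable fit; inactive means the rest.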

test: cytotoxicity in HepG2 cells, dose response, cytotoxicity control, cell-based, plate reader, dry powder (AID 651947); details: HepG2 viability, ATP luminescence (CellTiter-Glo), 48 h, active compounds read low; at 26 µM unless noted

SMILES | max activity
FC1(F)CCN(CCSc2nnc(-c3ccccc3)o2)CC1 | -22.5% [at 1.6 µM]
Fc1ccc(-c2nnc(SCc3ccccc3)o2)cc1 | 14.5%
COc1ccccc1-c1nnc(SCc2ccccc2)o1 | -18.4% [at 0.195 µM]
c1ccc(-c2nnc(SCCN3CCN(c4ccccc4)CC3)o2)cc1 | -48.3% [at 12 µM]
CN(C)CCSc1nnc(-c2ccccc2)o1 | -18.8% [at 0.195 µM]
Fc1ccc(CSc2nnc(-c3ccc(Cl)cc3)o2)cc1 | -47.5% [at 12 µM]
c1ccc(Cn2cc(CSc3nnc(C4CCC4)o3)nn2)cc1 | -18.3% [at 0.38 µM]
Fc1ccc(-c2nnc(SCc3cn(-c4ccccc4)nn3)o2)cc1 | -8.15%
N#Cc1ccc(CSc2nnc(-c3ccccc3)o2)cc1 | -47.6% [at 3 µM]
CC(C)c1nnc(SCc2ccccc2)o1 | 28.6% [at 0.38 µM]
Cc1cccc(CSc2nnc(-c3ccccc3)o2)c1 | -51.5% [at 0.195 µM]
CS(=O)(=O)c1cccc(CSc2nnc(-c3ccccc3)o2)c1 | -12.6% [at 0.38 µM]
Brc1cccc(-c2nnc(SCc3ccccn3)o2)c1 | -18% [at 1.6 µM]
Clc1ccccc1-c1nnc(SCc2ccccc2)o1 | -37.6% [at 6 µM]
FC(F)(F)c1cccc(CSc2nnc(-c3ccccc3)o2)c1 | -34.6% [at 1.6 µM]
